# Pf apPOL block: Pf-apPOL DNA polymerase inhibition; Recombinant Pf-apPOL, molecular beacon fluorescence, 1.5 h; inhibition, % at 10 µM; 210,000 compounds, 0.25% hits; AID 1794808
# mHTT-CaM PPI inh: inhibitors of human mutant huntingtin-calmodulin interaction; AlphaScreen His-mHTT/GST-CaM binding, luminescence; inhibition, % at 15 µM; 190,000 compounds, 3.6% hits;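 also: 0% = both proteins with DMSO and 100% = one protein alone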
# * hit, by the source's call; i = inactive; · = no result given; ! = not confirmed by another sample. Rows were chosen to be rich in hits. Some 3.5% of all compounds tested hit in one or more screens of this group. Rule as the data show it: active = inhibition above about 50%; inactive = the rest.
SMILES,Pf apPOL block,mHTT-CaM PPI inh
Oc1ccc(Br)c(C(Nc2ccccn2)c2ccc3cccnc3c2O)c1 (stereo not drawn),-4,100*
Cc1ccc(C2=NC3(CCN(C)CC3)NC(c3ccccc3O)C2)cc1 (stereo not drawn),-1,13
CC1=NN(c2ccc(C)cc2)C(=O)/C1=C/c1cccc([N+](=O)[O-])c1,-6,36
N#Cc1c(N)nc(SCC(=O)c2ccc(O)c(O)c2)c(C#N)c1-c1ccc(O)cc1,27,31
CCCN(CCC)C(=O)c1c[nH]c2ccc(S(=O)(=O)N(C)c3ccc(C)c(C)c3)cc2c1=O,22,42
O=c1[nH]c2ccc(Cl)cc2c(-c2ccccc2)c1C1=NOC(c2ccc(F)cc2)C1 (stereo not drawn),5,100*
COc1ccc2c(c1)c(CN1CCC(C(=O)NCCN(C)C3CCCCC3)CC1)cn2C,-4,-5
Cc1cc(NC(=O)CSc2nnc(-c3cccnc3)o2)no1,-1,-12
CC1(C)CC(=O)C2=C(C1)N(c1ccc(Br)cc1F)C(N)=C(C#N)C2c1cccs1 (stereo not drawn),6,52*
Nc1nonc1/C(=N\O)N1CCN(c2ccc([N+](=O)[O-])c3cccnc23)CC1,-1,i
CC(C)NC(=O)N1CCCC(c2cccc(C(=O)NCCN3CCCCCC3)c2)C1 (stereo not drawn),-2,4
Cc1ccc(C2C3CN(Cc4ccccc4)CC=C3C(C(=O)O)=C(N)C2(C#N)C#N)o1 (stereo not drawn),1,52*
CCN1C(=O)c2ccccc2Oc2ccc(C(=O)NC3CC3)cc21,-6,-4
Nc1ccc2nc(-c3ccc(Oc4ccc(-c5nc6ccc(N)cc6[nH]5)cc4)cc3)[nH]c2c1,0,65*
CC1CCN(C(=O)C2c3ccccc3CCN2CC(=O)N(C)Cc2ccccc2)CC1 (stereo not drawn),-7,26
CS(=O)(=NC(=O)c1ccccc1)c1ccsc1 (stereo not drawn),-7,·
O=C(CC1(Cc2ccc([N+](=O)[O-])cc2)C(=O)c2ccccc2C1=O)c1ccccc1,1,16
COc1cc(-c2nc3ncccn3c2Nc2ccc(C)cc2)ccc1O,2,9
CC(C)(C)c1ccc(C(=O)N2N=C(c3ccc([N+](=O)[O-])cc3)CC2(O)C(F)(F)F)cc1 (stereo not drawn),1,41
CCOc1c(Br)cc(/C=C2\C(=O)NN(c3ccc(F)c(Cl)c3)C2=O)cc1OC,1,81*
O=S(=O)(c1cccc(F)c1)N1CCC(CN2CCCCC2)CC1,-1,-7
COc1ccc(-c2cc(C(=O)Nc3ccc(F)c(F)c3)sn2)cc1,-3,-18
O=Cc1ccc(-c2ccccc2[N+](=O)[O-])o1,-1,8
O=C(NCc1ccc(F)cc1)C1CC(=O)N(Cc2ccccc2F)C1 (stereo not drawn),-1,3
O=C(Nc1ccc(Cl)cc1)c1cc(S(=O)(=O)NCc2ccccc2Cl)ccc1F,84*,5
SMILES,Pf apPOL block,mHTT-CaM PPI inh
COc1ccc(S(=O)(=O)Nc2ccc(S(=O)(=O)Nc3cc(C)ccc3C)cc2)cc1OC,5,3
COc1ccc(S(=O)(=O)NCc2ccc(S(N)(=O)=O)cc2)cc1,-5,-2
Clc1ccc(-c2nc3sc(-c4ccc(Cl)cc4)nc3s2)cc1,·,-1
C[C@H](c1ccccc1)N1C[C@@H](COCc2ccccc2)Oc2cc(N3CCC[C@@H]3CO)ccc2S1(=O)=O,-4,68*
O=C(Cn1c(=O)oc2ccccc21)Nc1nnc(-c2ccco2)o1,-6,23
Cc1ccccc1C(=O)N1CCN(c2ccc(-c3nc(C)c(C)s3)cn2)CC1,0,-7
O=C(N1CCN(c2cccc(Cl)c2)CC1)C1(S(=O)(=O)c2ccc(Cl)cc2)CC1,-5,13
O=C(c1ccc(Br)cc1)c1ccc(N2CCOCC2)c([N+](=O)[O-])c1,0,12
CN(c1cc2c(c3c1ccn3C)C1CCC2O1)C1CCCCC1 (stereo not drawn),-1,59*
CCOCC(=O)N1CCCn2cc(-c3ccc4c(c3)OCO4)nc21,-6,21
O=C1Nc2ccccc2C1=Nc1ccc(Nc2ccccc2)cc1,2,100*
O=C(Nc1cccc(Cl)c1)N1CCn2cccc2C1Cc1ccccc1 (stereo not drawn),1,92*
O=C1C(=O)N(c2ncccn2)C(c2ccccc2)C1=C(O)c1ccc(Cl)cc1 (stereo not drawn),-1,-3
Cc1ccc(NCC(O)Cn2c(C)c(C)c3ccccc32)cc1C (stereo not drawn),-2,71*
O=C1Nc2ccc(Br)cc2/C1=C/c1ccc(OC2CCCC2)cc1,-12,46
O=C(CC1CCCC1)N1CCN(c2nc(CN3CCCC3)cs2)CC1,-2,17
Oc1cccc2ccc(/C=C/c3ccccc3Cl)nc12,5,52*
CCCNC(=O)C1CCN(c2nc(C(C)C)nc3csc(C)c23)CC1,-11,48
CCc1cccc(CC)c1NC(=O)CCN1C(=O)c2ccccc2C1=O,-3,1
CCCc1sc(NC(=O)c2cc(OC)c(OC)c(OC)c2)nc1-c1ccc(OC)c(OC)c1,-1,55*
Cc1ccc(NC(=O)N2CCC(n3cnc4cc(Cl)ccc4c3=O)CC2)cc1C,-5,-11
CC1=NOC(=O)/C1=C/c1ccc(-c2ccc3c(c2)COC3=O)o1,-5,-1
COc1cc([N+](=O)[O-])c(C)cc1NC(C)=O,-1,-4
CCOC(=O)c1ccc(N=Cc2cc(I)cc(I)c2O)cc1,-26,·
O=C(c1nn2c(c1Cl)NC(c1ccccc1)CC2C(F)(F)F)N1CCCCCC1 (stereo not drawn),-2,50
SMILES,Pf apPOL block,mHTT-CaM PPI inh
CC(C)S(=O)(=O)c1ccc(CC(=O)N2CCC(Cn3cnc4ccccc43)CC2)cc1,1,-5
CCOC(=O)CCSCC(=O)N1N=C(c2cccs2)CC1c1ccc(C)cc1 (stereo not drawn),1,52*
O=C(NCCCN1CCCc2ccccc21)C1CCc2nc(N3CCCCC3)ncc2C1 (stereo not drawn),-4,54*
COc1cccc(-c2noc(C3CCCN3C(=O)NCc3ccc(F)cc3)n2)c1 (stereo not drawn),0,76*
Cc1ccc(O)c(C(=O)CC(=O)c2cccc(F)c2)c1,-2,43
COc1ccc(C2CC(c3ccccc3)=NN2C(=O)CN2CCOCC2)cc1 (stereo not drawn),-6,27
Cc1cc(C)cc(N2C(=O)CSC23C(=O)Nc2ccc(Br)cc23)c1 (stereo not drawn),-10,56*
COc1cc(C(=O)O)c(C2Oc3ccccc3C3CC(c4ccccc4)=NN32)cc1OC (stereo not drawn),-5,50*
CCOc1ccc(C2Oc3c(cc(Br)cc3OC)C=C2[N+](=O)[O-])cc1OC (stereo not drawn),-9,38
CCN1/C(=C/c2cccc[n+]2C)C=Cc2ccccc21,3,19
N=c1c2c(-c3ccccc3)c(-c3ccccc3)n(Cc3ccco3)c2ncn1Cc1ccco1,-2,99*
CCSc1ccccc1C(=O)NCC1CCN(C(=O)Oc2ccccc2)CC1,1,-2
Cc1cc(C)n(-c2ccc(Nc3ccc(NC(=O)Nc4ccccc4)cc3)nn2)n1,-11,6
O=S(=O)(NCC(O)c1ccc(C(F)(F)F)cc1)c1ccc2c(c1)CCCC2 (stereo not drawn),-2,100*
Cn1c(C(=O)NCCCN2CCCCC2)cc2c1CCN(Cc1cccc(F)c1)C2,-4,83*
